According to PubChem BioAssay (NCATS):
Inconclusive results are not listed. Calls of active or inactive are those of the source. Calls come from the whole dose curve; as a rule, active = well fitted cell-killing curve with a large enough effect; inconclusive = small, poorly fitted or top-dose-only effect, or effect the other way; inactive = no such curve, though single readings can be large or run the other way. Residues, ends and D or L forms follow the SMILES beside them. *: point of attachment. Cbz = O=C(OCc1ccccc1)*
Potency is the fitted concentration of half-maximal effect.

Experiment: Quantitative High-Throughput drug screen in 47 multiple myeloma cell lines against the NCATS MIPE library collection: U266_ATCC cell viability assay (AID 1919864); note: nearly all actives have a fitted effect of over 35% in size
Details: U266 myeloma viability, CellTiter-Glo ATP luminescence, 48 h; series mostly up to 45.8 µM
From the text: PI: Beverly A. Mock Ph.D.
Laboratory of Cancer Biology and Genetics,
Center for Cancer Research, National Cancer Institute,
National Institute of Health, Bethesda, Maryland
Drug resistance and disease progression are common in multiple myeloma (MM) patients, underscoring the need for new therapeutic combinations. […] We hypothesized that effective combinations would reduce MYC expression and enhance p16 activity. […] These preclinical data identify potentially useful drug combinations for evaluation in drug-resistant MM and reveal potential mechanisms of combined drug sensitivity.
Described herein is the primary MIPE qHTS used to cherrypick compounds. Validated compounds were then further tested for potential synergistic activiy.
[1] Peat TJ, Gaikwad SM, Dubois W, Gyabaah-Kessie N, Zhang S, Gorjifard S, Phyo Z, Andres M, Hughitt VK, Simpson RM, Miller MA, Girvin AT, Taylor A, Williams D, D'Antonio N, Zhang Y, Rajagopalan A, Flietner E, Wilson K, Zhang X, Shinn P, Klumpp-Thomas C, McKnight C, Itkin Z, Chen L, Kazandijian D, Zhang J, Michalowski AM, Simmons JK, Keats J, Thomas CJ, Mock BA. Drug combinations identified by high-throughput screening promote cell cycle transition and upregulate Smad pathways in myeloma. Cancer Lett. 2023 Aug 1;568:216284. doi: 10.1016/j.canlet.2023.216284. Epub 2023 Jun 24. PMID: 37356470; PMCID: PMC10408729.
SEQUENCE No. (e.g., 1, 2, 3, etc.); […] (e.g., Cells, Incubation, Reagent, etc.); VALUE and DESCRIPTION.
1; Cells; 5 uL; white, solid bottom 1536-well Greiner assay plate.
2; Compounds; 23 nL; Kalypsis pin tool (Wako USA) equipped with a 1536-well pin head to transfer to the assay plates.
3; Incubation; 48 hours; 37C incubation.
4; Reagent;5uL; CellTiter Glo (Promega).
5; Detector; 425V; Luminescence; Viewlux PerkinElmer.
NOTES (numbers refer to Sequence numbers above)
1. The cell-based screening methods employed in this study were like those previously published. Briefly, the corresponding myeloma cell lines were screened in 1,536-well plates with 500 cells, 5-uL per well for inhibition of cell viability (assessed by measuring ATP levels with CellTiterGlo).
2. NCATS MIPE 4.0 library of approved and investigational drugs were added using the Kalypsis pin tool. Wells treated with DMSO only for 100% viability and media only for 0% viability were used as controls.
3. The assay plates were covered and incubated for 48 hours in a 37C, 5% CO2 incubator with controlled humidity.
4. After 48 hours, CellTilter-GloTM luminescent substrate mix (Promega) reagent was added to the assay plate and plates we incubated for 5 min at room temperature.
5. Signal was measured as median relative luminescence units on a ViewLux (PerkinElmer) multiplate reader.
[1] Heske CM, Davis MI, Baumgart JT, Wilson K, Gormally MV, Chen L, Zhang X, Ceribelli M, Duveau DY, Guha R, Ferrer M, Arnaldez FI, Ji J, Tran HL, Zhang Y, Mendoza A, Helman LJ, Thomas CJ. Matrix Screen Identifies Synergistic Combination of PARP Inhibitors and Nicotinamide Phosphoribosyltransferase (NAMPT) Inhibitors in Ewing Sarcoma. Clin Cancer Res. 2017 Dec 1;23(23):7301-7311. doi: 10.1158/1078-0432.CCR-17-1121. Epub 2017 Sep 12. PMID: 28899971; PMCID: PMC6636827.
In the case of C[C@H](NCc1ccc2c(c1)nc(NC(=O)c1ccc(-c3cn[nH]c3)s1)n2CCc1ccccc1)C(C)(C)C, the Potency is reported as 1.48 µM (active). For CCN(CC)Cc1ccc2cc(COC(=O)Nc3ccc(C(=O)NO)cc3)ccc2c1, the Potency was 0.662 µM (active). For CCCCCCCCCCCC(CC1OC(=O)C1CCCCCC)OC(=O)C(CC(C)C)NC=O (stereo not given), the Potency was “inactive”. With C=C(C)[C@@H]1CC[C@]2(C(=O)O)CC[C@]3(C)[C@H](CC[C@@H]4[C@@]5(C)CC[C@H](O)C(C)(C)[C@@H]5CC[C@]43C)[C@@H]12 the Potency was “inactive”. In the case of COC(=O)[C@@H]1CC2=CC(=O)CC[C@]2(C)[C@@]23O[C@@H]2C[C@@]2(C)[C@H](CC[C@@]24CCC(=O)O4)[C@@H]13, the Potency is reported as “inactive”. In the case of CN1C(C(=O)Nc2ccccn2)=C(O)c2sc(Cl)cc2S1(=O)=O, the Potency is reported as 4.18 µM (active). In the case of CC(=O)NCC(=O)N1[C@H]2CC[C@H]1c1cc(Nc3ncc(C(F)(F)F)c(NC4CCC4)n3)ccc12, the Potency is reported as 5.9 µM (active). In the case of CC(C)C[C@H](NC(=O)[C@@H](NC(=O)c1cccc(-c2ccccc2)n1)[C@@H](C)O)B(O)O, the Potency is reported as 0.0148 µM (active). For C[C@@H]1C(=O)O[C@H]2CC34[C@H]5C[C@@H](C(C)(C)C)C36[C@H](OC(=O)[C@@H]6O)O[C@@]4(C(=O)O5)[C@]21O (stereo not given in full), the Potency was “inactive”. For CC(C)C[C@@H](C=O)NC(=O)[C@H](CC(C)C)NC(=O)[C@H](CC(C)C)NC(=O)OCc1ccccc1 (Cbz-Leu-Leu-Leu-aldehyde), the Potency was 0.166 µM (active). In the case of Cn1cc(CNCC2CCN(c3ncc(C(=O)NO)cn3)CC2)c2ccccc21, the Potency is reported as 0.0372 µM (active). With CC(C)(N)c1ccc(-c2nc3ccccc3nc2-c2ccccc2)cc1 the Potency was 23.5 µM (active). In the case of N#Cc1c(C2CCNCC2)cc(-c2c(O)cccc2OCC2CC2)nc1N, the Potency is reported as 13.2 µM (active). For Cc1cnc(Nc2ccc(N3CCN(C)CC3)cc2)nc1Nc1cccc(S(=O)(=O)NC(C)(C)C)c1, the Potency was 11.8 µM (active). With O=C(O)C=Cc1ccc(Cn2ccnc2)cc1 the Potency was “inactive”. For CC[C@]12C=CCN3CC[C@@]4(c5cc([C@@]6(C(=O)OC)C[C@H]7C[C@@H](C(C)(F)F)CN(Cc8c6[nH]c6ccccc86)C7)c(OC)cc5N(C)[C@H]4[C@@](O)(C(=O)OC)[C@H]1OC(C)=O)[C@@H]32, the Potency was 1.66 µM (active). For CCC(C(=O)O)C1CCC(C)C(C(C)C(O)C(C)C(=O)C(CC)C2OC3(C=CC(O)[C@@]4(CC[C@](C)(C5CC[C@@](O)(CC)C(C)O5)O4)O3)C(C)CC2C)O1 (stereo not given in full), the Potency was 5.26 µM (active). In the case of COc1cc2c(Nc3ccc(Cl)c(Cl)c3F)ncnc2cc1OCC1C[C@@H]2CN(C)C[C@H]2C1, the Potency is reported as 23.5 µM (active). With CC(C=CC=C(C)C=CC1=C(C)CCCC1(C)C)=CC=CC=C(C)C=CC=C(C)C=CC1=C(C)CCCC1(C)C the Potency was 16.6 µM (active). For CC(C(C)N1CC(=O)NC(=O)C1)N1CC(=O)NC(=O)C1 (stereo not given), the Potency was “inactive”. In the case of C=CC[C@@H]1C=C(C)C[C@H](C)C[C@H](OC)[C@H]2O[C@@](O)(C(=O)C(=O)N3CCCC[C@H]3C(=O)O[C@H](C(C)=C[C@@H]3CC[C@H](O)[C@H](OC)C3)[C@@H](C)[C@@H](O)CC1=O)[C@@H](C)C[C@@H]2OC, the Potency is reported as 1.32 µM (active). For CN(C)CCN1C(=O)c2cccc3cc(N)cc(c23)C1=O, the Potency was 18.7 µM (active). With CC(C)Oc1ccc(C(=O)N[C@H](CNC(=O)CN(C)C)Cc2ccc(-c3cn4cccc([C@H](C)O)c4n3)cc2)cc1Cl the Potency was 20.9 µM (active). In the case of N#CNC(=NCCCCCCOc1ccc(Cl)cc1)Nc1ccncc1, the Potency is reported as 18.7 µM (active). With C[C@]12CC[C@@H]3c4ccc(O)cc4CC[C@H]3[C@H]1CC[C@H]2O the Potency was 6.62 µM (active). For O=C(O)CCCCCC(=O)NN=C1CCCC1, the Potency was “inactive”. With COc1cc(OC)cc(-c2ccc3ncc4ccc(=O)n(-c5ccc(N6CCNCC6)c(C(F)(F)F)c5)c4c3c2)c1 the Potency was 11.8 µM (active). In the case of Cn1cnc(=N)c2[nH]cnc21, the Potency is reported as 0.235 µM (active). In the case of CCCCCCCCCCCCCCCC(=O)OC[C@@H](NC(=O)C(Cl)Cl)[C@H](O)c1ccc([N+](=O)[O-])cc1, the Potency is reported as “inactive”. For COc1ccc([C@@H]2CNC(=O)C2)cc1OC1CCCC1, the Potency was 1.18 µM (active). For CN[C@@H]1C[C@H]2O[C@@](C)([C@H]1OC)n1c3ccccc3c3c4c(c5c6ccccc6n2c5c31)C(=O)N[C@H]4O, the Potency was 1.05 µM (active). With O=C1c2cccc(O)c2C(=O)c2c(O)cc(CO)cc21 the Potency was “inactive”. With CCS(=O)(=O)Nc1ccc2[nH]c(O)c(C(=Nc3ccc(CN4CCCCC4)cc3)c3ccccc3)c2c1 the Potency was 5.9 µM (active). With COc1cc(C=CC(=O)CC(=O)C=Cc2ccc(O)c(OC)c2)ccc1O the Potency was 34 µM (active). For COc1ccc(CCC(=O)c2c(O)cc(O[C@@H]3O[C@H](CO)[C@@H](O)[C@H](O)[C@@H]3O[C@@H]3O[C@@H](C)[C@H](O)[C@@H](O)[C@@H]3O)cc2O)cc1O, the Potency was 8.33 µM (active). For C[C@H](CCC(=O)O)[C@H]1CCC2C3C[C@H](O)[C@@H]4C[C@H](O)CC[C@]4(C)C3CC[C@@]21C (stereo not given in full), the Potency was “inactive”. For Cc1nc(NC(=O)N2CCC[C@@H]2C(N)=O)sc1-c1ccnc(C(C)(C)C(F)(F)F)c1, the Potency was 8.33 µM (active). In the case of Cn1cc(-c2cnn3c(N)c(Br)c([C@H]4CCCNC4)nc23)cn1, the Potency is reported as 7.43 µM (active). In the case of CNC(=O)Nc1ccc(-c2nc(N3CC4CCC(C3)O4)c3cnn(C4CCC5(CC4)OCCO5)c3n2)cc1, the Potency is reported as 0.0148 µM (active). With CC(=O)OCC(=O)[C@@]1(O)CC[C@H]2[C@@H]3CCC4=CC(=O)CC[C@]4(C)[C@@H]3C(=O)C[C@@]21C the Potency was “inactive”.
